Results as given in PubChem BioAssay (NCATS).
Results filed as inconclusive are left out. Activity calls are given as the source filed them. Unless noted, calls follow the shape of the dose curve; as a rule, active = well fitted curve in the direction sought with a large enough effect; inconclusive = small, poorly fitted or top-dose-only effect, or another doubt; inactive = no such curve, though single readings can be large; an effect the other way counts as inactive or inconclusive. Where a SMILES comes first, the peptide text is derived from it. [ ]: non-standard residue; d: D form. pGlu = O=C1CC[C@@H](C(=O)O)N1; Thz = O=C(O)[C@@H]1CSCN1

Tests used:
[1] = qHTS assay for measurement of the activity of small molecule inhibitors on Zika virus induced Caspase-3 activity in human astrocytoma cells (AID 1224859); also: potency is read from the fitted curve at half-maximal effect
How it was run: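 Caspase activation in ZIKV-infected SNB-19 cells (2 FFU/cell, 6 h) measured by Caspase-Glo 3/7 luminescence after 30 min RT; compound pre-incubated 1 h; normalised to uninfected and infected controls.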

[2] = biological target: Atrial natriuretic peptide receptor 1 (Homo sapiens) (UniProt P16066); test: Natriuretic polypeptide receptor (hNpr1) antagonism - Pilot screen (AID 1347049; calls by dose curve;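 also: agonist-evoked cGMP luminescence read 20 min after hNppA addition; series mostly up to about 58 µM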)
How it was run: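 HEK293 cells co-expressing hNpr1 and the GloSensor pGS-40F cGMP luciferase sensor were preloaded with 2% GloSensor reagent for 2 h. Compounds were added for 30 min at room temperature, then cells were stimulated with 0.1 nM hNppA for 20 min before luminescence readout.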

[3] = biological target: Atrial natriuretic peptide receptor 2 (Homo sapiens) (UniProt P20594); test: Natriuretic polypeptide receptor (hNpr2) antagonism - Pilot subtype selectivity assay (AID 1347050; calls by dose curve)
How it was run: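 cGMP-sensor HEK293/hNpr2 cells; 2% GloSensor reagent 2 h RT; compounds 30 min; baseline luminescence read; 1 nM hNppC agonist 20 min RT; final luminescence read by CCD camera. Antagonism = reduced post-agonist signal.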

[4] = biological target: Parathyroid hormone/parathyroid hormone-related peptide receptor (Homo sapiens) (UniProt Q03431); test: qHTS for PTHR1 Agonists: Optimization Screen against the NCGC LOPAC library (AID 1347079);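 also: GloSensor cAMP luminescence in HEK-293 GP2 cells expressing human PTHR1 with IBMX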
How it was run: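 Compounds were tested across a qHTS titration. PTHR1-expressing GP2 cells report cAMP rises via GloSensor luminescence after 1 hr compound exposure at 37C with IBMX present.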

[5] = biological target: T1, Tyrosine-protein phosphatase non-receptor type substrate 1 (Homo sapiens) + Leukocyte surface antigen CD47 (Homo sapiens) (UniProt P78324+Q08722); test: CD47-SIRPalpha protein protein interaction - LANCE assay qHTS validation (AID 1347057; active = well fitted curve in the direction sought with a large enough effect in the signal ratio, with a control signal flat, not every such curve was filed as active; the % refers to the signal ratio; also: potency is read from the fitted curve at half-maximal effect)
How it was run: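 First, His-tagged CD47 and Eu-labelled anti-His antibody met the compound for 30 min; next, site-specifically biotinylated SIRPalpha was added for 30 min; finally streptavidin-APC was added before reading the TR-FRET ratio.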

[6] = biological target: T1, Tyrosine-protein phosphatase non-receptor type substrate 1 (Homo sapiens) + Leukocyte surface antigen CD47 (Homo sapiens); test: CD47-SIRPalpha protein protein interaction - HTRF assay qHTS validation (AID 1347058; active = well fitted curve in the direction sought with a large enough effect in the signal ratio, not every such curve was filed as active; the % refers to the signal ratio; also: series mostly up to about 38 µM)
How it was run: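 TR-FRET read (Ch1/Ch2 ratio) of soluble extracellular CD47 and Avi-biotinylated SIRPalpha domains in PBS pH 7.4 with 0.05% IGEPAL; 7-point compound titration. Sequential 30 min room-temperature steps; non-biotinylated SIRPalpha as control inhibitor.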

[7] = biological target: T1, Tyrosine-protein phosphatase non-receptor type substrate 1 (Homo sapiens) + Leukocyte surface antigen CD47 (Homo sapiens); test: CD47-SIRPalpha protein protein interaction - Alpha assay qHTS validation (AID 1347059);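 also: bead proximity luminescence from CD47 binding SIRPalpha after compound preincubation with SIRPalpha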
How it was run: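 Soluble extracellular domains: Avi-tag biotinylated SIRPalpha (25 nM) preincubated 30 min RT with compound, then 6His-CD47 (12.5 nM) 30 min; Ni-NTA acceptor and streptavidin donor beads (10 ug/mL) 30 min, AlphaScreen read. PBS pH 7.4, 0.05% IGEPAL.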

[8] = NS1 protein of Zika virus - qHTS assay to identify small molecule inhibitors in human HEK 293 cells (AID 1347053); also: series mostly up to about 46 µM; nearly all actives have a fitted effect of over 55% in size
How it was run: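 Following 20 h seeding, HEK 293 cells took compound, then 1 h later ZIKV MR766 (MOI = 0.5). Incubation ran 24 h at 37 C before TR-FRET detection of NS1; a drop in signal indicates inhibition.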

[9] = qHTS assay to identify small molecule inhibitors of chordoma cells - UCH-1 (AID 1259355); also: nearly all actives have a fitted effect of over 55% in size
How it was run: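 Luminescent ATP read-out (CellTiter-Glo, 30min at room temperature) measured viability of UCH-1 cells exposed for 48hr to test drugs at 15 concentrations, co-dosed with a five-agent combination of auranofin, camptothecin, doxorubicin, rubitecan and topotecan.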

[10] = qHTS assay to identify small molecule inhibitors of chordoma cells - UCH-2 (AID 1259356); also: series mostly up to about 46 µM
[11] = P-glycoprotein substrates identified in KB-8-5-11 adenocarcinoma cell line, qHTS therapeutic library screen (AID 1346987); also: nearly all actives have a fitted effect of over 65% in size
How it was run: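 KB-8-5-11: colchicine-selected sub-line of KB-3-1 over-expressing P-gp; assay medium lacked colchicine. 72 h drug exposure at 37 degree C, CellTiter-Glo.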

[12] = qHTS of pediatric cancer cell lines to identify multiple opportunities for drug repurposing: Primary screen for TC32 cells (AID 1347089); also: nearly all actives have a fitted effect of over 60% in size
How it was run: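 Luminescent ATP read-out (CellTiter-Glo) of metabolically active TC32 cells after 48 h exposure. Concentration-response curves came from 11-point (MIPE, 0.78 nM–46 µM) or 8-point (NPC, 0.59 nM–46 µM) primary titrations; follow-up used 11 points.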

[13] = qHTS of pediatric cancer cell lines to identify multiple opportunities for drug repurposing: Primary screen for DAOY cells (AID 1347090); also: series mostly up to about 46 µM; nearly all actives have a fitted effect of over 55% in size
How it was run: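 Eight- or eleven-point concentration series, 48 h treatment at 37 degrees C in growth media; readout CellTiter-Glo luminescence. Potency and efficacy were taken from the concentration-response curves.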

Measured: Potency

Sequence of Parathyroid hormone/parathyroid hormone-related peptide receptor (Homo sapiens) (Q03431 whole entry, looked up): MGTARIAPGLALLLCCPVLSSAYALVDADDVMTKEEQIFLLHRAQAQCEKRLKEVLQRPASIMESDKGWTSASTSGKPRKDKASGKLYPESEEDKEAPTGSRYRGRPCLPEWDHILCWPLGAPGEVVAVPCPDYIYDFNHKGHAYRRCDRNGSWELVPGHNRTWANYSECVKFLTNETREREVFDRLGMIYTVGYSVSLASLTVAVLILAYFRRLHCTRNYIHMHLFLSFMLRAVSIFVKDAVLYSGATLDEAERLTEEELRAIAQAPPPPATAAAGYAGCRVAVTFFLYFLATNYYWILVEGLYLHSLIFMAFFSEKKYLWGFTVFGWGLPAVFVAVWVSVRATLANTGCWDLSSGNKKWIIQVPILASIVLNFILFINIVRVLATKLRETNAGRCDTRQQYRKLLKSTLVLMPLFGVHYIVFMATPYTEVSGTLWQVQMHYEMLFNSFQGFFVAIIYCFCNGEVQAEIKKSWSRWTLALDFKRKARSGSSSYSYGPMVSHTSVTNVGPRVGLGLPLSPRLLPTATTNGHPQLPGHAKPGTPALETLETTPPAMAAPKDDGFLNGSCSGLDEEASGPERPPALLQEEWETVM
Sequence of Atrial natriuretic peptide receptor 1 (Homo sapiens) (P16066 whole entry, looked up): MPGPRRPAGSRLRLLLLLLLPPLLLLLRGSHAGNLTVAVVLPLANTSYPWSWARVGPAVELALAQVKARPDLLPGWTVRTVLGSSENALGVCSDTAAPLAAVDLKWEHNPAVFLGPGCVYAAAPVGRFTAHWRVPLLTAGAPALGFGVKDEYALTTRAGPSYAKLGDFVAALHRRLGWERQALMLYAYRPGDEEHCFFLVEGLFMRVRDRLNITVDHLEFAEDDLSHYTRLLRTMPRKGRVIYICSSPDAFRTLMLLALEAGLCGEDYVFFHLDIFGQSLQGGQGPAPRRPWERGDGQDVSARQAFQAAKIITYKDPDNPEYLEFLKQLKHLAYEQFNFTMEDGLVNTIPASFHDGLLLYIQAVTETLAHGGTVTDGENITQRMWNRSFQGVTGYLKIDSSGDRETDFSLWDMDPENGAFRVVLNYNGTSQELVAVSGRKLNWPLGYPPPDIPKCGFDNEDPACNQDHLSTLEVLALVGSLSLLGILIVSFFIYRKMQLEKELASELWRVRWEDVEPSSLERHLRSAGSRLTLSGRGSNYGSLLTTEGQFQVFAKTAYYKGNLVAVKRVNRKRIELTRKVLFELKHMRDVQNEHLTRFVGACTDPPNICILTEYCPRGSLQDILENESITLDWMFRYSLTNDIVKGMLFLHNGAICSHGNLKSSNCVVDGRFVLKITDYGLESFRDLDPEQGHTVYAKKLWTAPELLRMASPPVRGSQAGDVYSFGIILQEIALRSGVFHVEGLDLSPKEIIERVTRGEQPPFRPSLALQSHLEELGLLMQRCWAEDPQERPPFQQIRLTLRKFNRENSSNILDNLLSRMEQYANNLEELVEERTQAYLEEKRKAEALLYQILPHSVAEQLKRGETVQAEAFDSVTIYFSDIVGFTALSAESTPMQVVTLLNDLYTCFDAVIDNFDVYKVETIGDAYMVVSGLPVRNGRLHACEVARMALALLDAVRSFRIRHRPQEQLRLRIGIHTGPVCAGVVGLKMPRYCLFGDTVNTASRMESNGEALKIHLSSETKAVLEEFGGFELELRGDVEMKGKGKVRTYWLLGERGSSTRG
Sequence of Atrial natriuretic peptide receptor 2 (Homo sapiens) (P20594 whole entry, looked up): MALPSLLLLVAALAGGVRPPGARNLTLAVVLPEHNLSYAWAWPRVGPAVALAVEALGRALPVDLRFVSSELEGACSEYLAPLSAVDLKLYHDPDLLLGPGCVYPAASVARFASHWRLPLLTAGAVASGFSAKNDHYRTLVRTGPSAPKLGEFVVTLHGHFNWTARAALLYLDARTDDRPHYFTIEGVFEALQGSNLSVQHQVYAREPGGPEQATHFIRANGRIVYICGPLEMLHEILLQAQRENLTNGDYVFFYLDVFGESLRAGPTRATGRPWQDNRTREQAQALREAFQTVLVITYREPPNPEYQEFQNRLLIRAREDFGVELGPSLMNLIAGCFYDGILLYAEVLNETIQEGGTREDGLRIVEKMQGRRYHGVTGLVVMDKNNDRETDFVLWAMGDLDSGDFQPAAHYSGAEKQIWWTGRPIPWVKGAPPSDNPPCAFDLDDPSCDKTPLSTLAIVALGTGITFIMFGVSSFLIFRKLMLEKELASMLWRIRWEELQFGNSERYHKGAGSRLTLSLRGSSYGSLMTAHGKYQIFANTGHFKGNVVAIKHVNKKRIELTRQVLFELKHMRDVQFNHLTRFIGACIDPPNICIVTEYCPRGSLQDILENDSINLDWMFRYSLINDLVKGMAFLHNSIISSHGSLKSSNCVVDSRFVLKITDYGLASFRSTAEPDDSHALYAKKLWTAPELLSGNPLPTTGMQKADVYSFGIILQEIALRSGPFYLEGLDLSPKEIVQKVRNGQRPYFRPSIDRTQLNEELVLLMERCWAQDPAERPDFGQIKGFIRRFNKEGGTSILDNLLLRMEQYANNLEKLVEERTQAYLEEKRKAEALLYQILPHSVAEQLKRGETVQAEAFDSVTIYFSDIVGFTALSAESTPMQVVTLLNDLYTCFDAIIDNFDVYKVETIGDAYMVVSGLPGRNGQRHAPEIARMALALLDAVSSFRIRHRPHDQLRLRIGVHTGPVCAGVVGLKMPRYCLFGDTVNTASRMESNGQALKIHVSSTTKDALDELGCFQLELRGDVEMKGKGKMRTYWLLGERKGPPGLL
T1 sequence (P78324 whole entry, looked up): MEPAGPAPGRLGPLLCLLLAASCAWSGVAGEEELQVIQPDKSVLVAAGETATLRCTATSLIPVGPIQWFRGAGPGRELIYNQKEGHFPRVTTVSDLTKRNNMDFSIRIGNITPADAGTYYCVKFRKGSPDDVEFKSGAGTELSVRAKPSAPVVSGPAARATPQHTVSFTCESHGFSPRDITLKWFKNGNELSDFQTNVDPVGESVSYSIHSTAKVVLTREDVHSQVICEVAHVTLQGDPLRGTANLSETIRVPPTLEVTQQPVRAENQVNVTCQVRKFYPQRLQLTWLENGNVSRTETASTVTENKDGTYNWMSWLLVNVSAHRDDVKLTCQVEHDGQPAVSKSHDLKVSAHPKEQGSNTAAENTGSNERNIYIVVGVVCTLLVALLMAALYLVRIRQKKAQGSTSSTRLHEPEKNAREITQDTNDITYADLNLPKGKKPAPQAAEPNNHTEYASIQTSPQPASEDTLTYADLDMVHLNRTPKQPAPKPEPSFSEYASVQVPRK
T1 sequence (Q08722 whole entry, looked up): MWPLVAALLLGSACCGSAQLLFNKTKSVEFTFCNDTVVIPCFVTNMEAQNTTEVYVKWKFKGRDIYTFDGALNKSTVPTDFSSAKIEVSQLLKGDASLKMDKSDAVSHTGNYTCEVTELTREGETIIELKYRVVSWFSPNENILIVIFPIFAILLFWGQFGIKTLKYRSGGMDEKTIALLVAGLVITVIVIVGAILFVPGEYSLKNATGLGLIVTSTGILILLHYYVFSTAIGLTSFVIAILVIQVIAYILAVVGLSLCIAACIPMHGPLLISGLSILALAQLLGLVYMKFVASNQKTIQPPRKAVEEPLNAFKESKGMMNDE

COc1ccccc1N1CCN(CCCCNS(=O)(=O)c2cccc3c(N(C)C)cccc23)CC1
inactive: [1] | [2] | [3] | [4]

NC(CCCP(=O)(O)O)C(=O)O (centres undefined)
inactive: [1] | [2] | [3] | [5] | [6] | [7] | [4]

Nc1nc(SCc2ccc([N+](=O)[O-])cc2)c2ncn([C@@H]3O[C@H](CO)[C@@H](O)[C@H]3O)c2n1
inactive: [1] | [2] | [3] | [8] | [5] | [7] | [4]

OCC1O[C@H]([S-])[C@H](O)[C@@H](O)[C@@H]1O.[Au+] (some centres undefined)
inactive: [1] | [3] | [4]
active: [5] 5.85 µM

CCCCN1CCC(n2c(=O)[nH]c3ccccc32)CC1
inactive: [1] | [3] | [4]

NCCSSCCN
not listed: [9] | [10] | [11] | [12] | [13]
inactive: all other assays above

OC[C@H]1O[C@@H](n2cnc3c(Nc4ccccc4)ncnc32)[C@H](O)[C@@H]1O
inactive: [1] | [2] | [3] | [4]

O=C1/C(=C/c2ccsc2)CC/C1=C\c1cccs1
inactive: [1] | [8] | [5] | [7] | [4]

CC[C@H]1OC(=O)[C@H](C)C(=O)[C@H](C)[C@@H](O[C@@H]2O[C@H](C)C[C@H](N(C)C)[C@H]2O)[C@](C)(OC)C[C@@H](C)C(=O)[C@H](C)[C@H]2N(CCCCn3cnc(-c4cccnc4)c3)C(=O)O[C@]12C
inactive: [9] | [10] | [11]

CC1(C)[C@@H](O[C@H]2O[C@H](C(=O)O)[C@@H](O)[C@H](O)[C@H]2O[C@@H]2O[C@H](C(=O)O)[C@@H](O)[C@H](O)[C@H]2O)CC[C@]2(C)[C@H]3C(=O)C=C4[C@@H]5C[C@@](C)(C(=O)O)CC[C@]5(C)CC[C@@]4(C)[C@]3(C)CC[C@@H]12
inactive: [9] | [10] | [11]

CCCCC[C@H](O)/C=C/[C@@H]1[C@@H](C/C=C\CCCC(=O)O)[C@@H](O)C[C@H]1O
inactive: [9] | [10] | [11]

Cc1onc(-c2c(F)cccc2Cl)c1C(=O)N[C@@H]1C(=O)N2[C@@H]1SC(C)(C)[C@@H]2C(=O)O
inactive: [9] | [10] | [11]

CC(C)OC(=O)c1cc(C(=O)OC(C)C)cc([N+](=O)[O-])c1
inactive: [1] | [12] | [13]

CC1(C)S[C@@H]2[C@H](NC(=O)[C@H](NC(=O)N3CCN(S(C)(=O)=O)C3=O)c3ccccc3)C(=O)N2[C@H]1C(=O)O
inactive: [9] | [10] | [11]

O=C1CC[C@@H](C(=O)N2CSC[C@H]2C(=O)O)N1 ([pGlu]-[Thz]-OH)
inactive: [9] | [10] | [11]

CCCCCCCCCCCCOCCO
inactive: [1] | [8] | [12] | [13]

CCCCCCCC/C=C/C(=O)O
inactive: [1] | [8] | [12] | [13]

CCCCC/C=C\CC(O)/C=C/c1cccc(CC(O)CCCCO)n1 (centres undefined)
inactive: [1] | [3] | [4]

O=C(O)COc1ccc(C(=O)c2cccs2)c(Cl)c1Cl
inactive: [9] | [10] | [11]

CC1(C)S[C@@H]2[C@H](NC(=O)[C@H](N)c3ccc(O)cc3)C(=O)N2[C@H]1C(=O)O
inactive: [9] | [10] | [11]

COc1ccnc2c1CCCCC2S(=O)c1nc2ccccc2[nH]1 (centres undefined)
inactive: [1] | [8] | [12] | [13]

CN1[C@@H]2CC[C@H]1CC(OC(=O)C(CO)c1ccccc1)C2 (some centres undefined)
inactive: [9] | [10] | [11]

CO[C@H]1C[C@@H]2CC[C@@H](C)[C@@](O)(O2)C(=O)C(=O)N2CCCC[C@H]2C(=O)O[C@H]([C@H](C)C[C@@H]2CC[C@@H](O)[C@H](OC)C2)CC(=O)[C@H](C)C=C(C)[C@@H](O)[C@@H](OC)C(=O)[C@H](C)C[C@H](C)/C=C/C=CC=C1C
inactive: [9] | [10] | [11]

CN=c1nc(-c2ccccc2)n(-c2ccccc2)s1
inactive: [1] | [5] | [6] | [7] | [4]

COC(=O)[C@H]1[C@H]2C[C@@H]3c4[nH]c5cc(OC)ccc5c4CCN3C[C@H]2C[C@@H](OC(=O)/C=C/c2cc(OC)c(OC)c(OC)c2)[C@@H]1OC
inactive: [9] | [10] | [11]

O=C(O)/C=C\C(=O)O
inactive: [1] | [8] | [12] | [13]

C=C(Nc1ccc(OCC)cc1)Nc1ccc(OCC)cc1
inactive: [9] | [10] | [11]

COc1ccc(NC(=O)/C=C/c2ccc(Cl)cc2)cc1
active: [1] 5.62 µM
inactive: [8] | [5] | [7] | [4]

CC(=O)O[C@H]1C[C@@]2(C)[C@@H](C[C@@H](O)[C@H]3[C@@]4(C)CC[C@@H](O)[C@@H](C)[C@@H]4CC[C@@]32C)/C1=C(\CCC=C(C)C)C(=O)O
inactive: [9] | [10] | [11]

CCCCCC[C@@H](O)C/C=C\CCCCCCCC(=O)O
inactive: [9] | [10] | [11]

C#CCN1C(C)=C(C(=O)OC)C(c2cccc([N+](=O)[O-])c2)C(C(=O)OCC)=C1C (centres undefined)
inactive: [1] | [4]

COc1ccccc1N1CCN(CCN(C(=O)c2ccc(I)cc2)c2ccccn2)CC1
inactive: [1] | [4]

C[N+]1(C)C2CC(OC(=O)[C@H](CO)c3ccccc3)CC1C1OC12 (some centres undefined)
inactive: [1] | [8] | [5] | [6] | [7] | [4]

C[S+](CC[C@H](N)C(=O)O)C[C@H]1O[C@@H](n2cnc3c(N)ncnc32)[C@H](O)[C@@H]1O (some centres undefined)
inactive: [9] | [10] | [11]

O=C(O)[C@H](CC(=O)N1C[C@H]2CCCC[C@H]2C1)Cc1ccccc1
inactive: [9] | [10] | [11]

CCCCCC(O)c1cccc(OCc2ccc3ccccc3n2)c1 (centres undefined)
inactive: [1] | [4]

Ic1ccc(N2CCN(Cc3c[nH]c4ncccc34)CC2)cc1
inactive: [1] | [4]

O=C(O)[C@H](O)[C@@H](O)[C@H](O)[C@H](O)CO
inactive: [9] | [10] | [11]
